Where “and” joins values, the source holds several entries; their conditions need not be identical. Identical values can stand only once. The panel holds about 83,000 compounds, 20% with a hit somewhere; the sample as a whole holds those more often.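 Negative percent growth values reflect cell death: -40 means 40% of the cells present at the start died, and -100 means all died.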 Calls of active or inactive are those of the source. The calls were made as follows: active = growth percent below 10; inactive = the rest.
Each molecule was assayed on UACC-62 melanoma (assay: NCI-60 one-dose screen, 48 h (100 = growth as untreated, 0 = no growth, -100 = all killed)). Details: 10 µM unless noted.
With `C=CCNC1=C2C[C@@H](C)C[C@@H](OC)[C@@H](OC(=O)CCCN)[C@H](C)/C=C(\C)[C@@H](OC(N)=O)[C@H](OC)/C=C\C=C(/C)C(=O)NC(=CC1=O)C2=O` the growth was -57.7% [100 µM] (active) and -64.4% [100 µM] (active).
`Clc1ccc(C2NN=C3c4ccccc4OCC32)cc1` (stereo not drawn) was tested, and the growth was 4.4% [100 µM] (active) and -69.2% [100 µM] (active).
In the case of `CCC1OC2(C)CC(C#N)(C#N)C1(C#N)C(=N)O2` (stereo not drawn), the growth is reported as 34.6% [100 µM] (inactive).
In the case of `CCCCCCCCCCCCC/C=C/[C@H]1[C@@H](C(=O)OC)N1S(=O)c1ccc(C)cc1` (stereo partly drawn), the growth is reported as 64.8% [100 µM] (inactive) and 3.51% [100 µM] (active).
For `COc1ccc2c(C)cc(N/N=C/c3ccc(C)s3)nc2c1`, the growth was -86.5% [100 µM] (active) and -100% [100 µM] (active).
With `CCCCCCCCCC(=O)CC(=O)c1c(O)cc(O)cc1O` the growth was -97.6% [75 µM] (active) and -88.4% [75 µM] (active).
`COc1cc(C)c2c(c1C=O)Oc1c(c(C)c(O)c3c1C(O)OC3=O)OC2=O` (stereo not drawn) was tested, and the growth was -82.4% [100 µM] (active) and 98.2% [100 µM] (inactive).
With `CC(C)=CCc1cc(C2COc3cc4c(c(O)c3C2=O)C=CC(C)(C)O4)c(O)cc1O` (stereo not drawn) the growth was -86.8% [100 µM] (active) and -97.1% [100 µM] (active).
For `CCOc1cc2c(cc1O)/C(=N/NS(=O)(=O)c1ccc(C)cc1)C[C@@H]1[C@@H]2CC[C@]2(C)[C@@H](O)CC[C@@H]12`, the growth was -88.9% [100 µM] (active).
In the case of `COc1ccc2cc1Oc1ccc(cc1)CC1c3cc(OC)c(cc3CCN1C)Oc1c(OC)c(OC)cc3c1C(C2)N(C)CC3` (stereo not drawn), the growth is reported as -46.8% [75 µM] (active) and -87.8% [75 µM] (active).
`O[C@H]1[C@H](O)[C@@H](Cn2nnc(-c3ccccc3)c2-c2ccccc2)OCO[C@@H]1Cn1nnc(-c2ccccc2)c1-c1ccccc1` was tested, and the growth was -77.8% [100 µM] (active).
In the case of `CC(C)C1OC(N)=C(C#N)C1(C#N)C#N` (stereo not drawn), the growth is reported as 55.5% [100 µM] (inactive) and 25.9% [100 µM] (inactive).
In the case of `COC(=O)C(=O)C(C(=O)C(=O)Nc1ccccc1C(C)=O)c1nc2ccc(C(=O)c3ccccc3)cc2[nH]c1=O` (stereo not drawn), the growth is reported as 48.7% [100 µM] (inactive) and 10.4% [100 µM] (inactive).
`Cc1ccc(F)cc1NC(=O)O/N=C(\Cl)C(C)C` was tested, and the growth was 82.6% [100 µM] (inactive) and 60.7% [100 µM] (inactive).
`C=C(CCC(C(=O)O)C1CCC2(C)C3=C(CCC12C)C1(C)CCC(O)C(C)(C)C1CC3)C(C)C` (stereo not drawn) was tested, and the growth was -50.9% [100 µM] (active) and -100% [100 µM] (active).
With `CC(C)CCCC(C)[C@H]1CC[C@H]2[C@@H]3CC[C@H]4C[C@@H](CCC=C(c5cc(Cl)c(O)c(C(=O)O)c5)c5cc(Cl)c(O)c(C(=O)O)c5)CC[C@]4(C)[C@H]3CC[C@]12C` (stereo partly drawn) (tested in a mixture with another compound) the growth was 72.7% [50 µM] (inactive) and 21% [50 µM] (inactive).
With `C=CC1=C(C)C2=NC1=CC1=NC(=C(CC)/C1=C\O)C=C1N=C3C(=C1C)C(=O)[C@H](C(=O)OC)C3=C1NC(=C2)[C@@H](C)[C@@H]1CCC(=O)O` the growth was -28.7% [100 µM] (active) and 0.467% [100 µM] (active).
In the case of `Cc1cc(N(CCC#N)CCC#N)ccc1/C=N/NC(=O)c1cc(Cl)ccc1O`, the growth is reported as 46.2% [100 µM] (inactive) and 8.92% [100 µM] (active).
With `O=C1c2ccccc2-c2c1c1ccccc1c(=O)n2CCO` the growth was -21.8% [100 µM] (active) and -78.7% [100 µM] (active).
For `COc1ccc(N=C(C)C(C)=Nc2ccc(OC)cc2)cc1`, the growth was 9.18% [100 µM] (active) and 4.99% [100 µM] (active).
With `N#Cc1nc(C(F)(F)F)oc1N` the growth was 57.6% [100 µM] (inactive) and 93.3% [100 µM] (inactive).
`COC(=O)C(C(=O)C(=O)Nc1c(C)cccc1C(C)(C)C)c1nc2ccc(Cl)cc2[nH]c1=O` (stereo not drawn) was tested, and the growth was 68% [100 µM] (inactive) and 84.1% [100 µM] (inactive).
`Cc1ccc(NC(=O)/C(=N\NC(N)=O)c2c(O)c3ccccc3[nH]c2=O)cc1` was tested, and the growth was 87% [100 µM] (inactive) and 83% [100 µM] (inactive).
